Measurements from PubChem BioAssay (NCATS).
Records with an inconclusive call do not appear. Calls of active or inactive are those of the source. Calls come from the whole dose curve; as a rule, active = well fitted curve in the direction sought with a large enough effect; inconclusive = small, poorly fitted or top-dose-only effect, or another doubt; inactive = no such curve, though single readings can be large; an effect the other way counts as inactive or inconclusive.

Key:
[1] = target: Glutathione peroxidase 1 (Homo sapiens) (UniProt P07203); assay: Primary qHTS Assay for Inhibitors of Recombinant Selenoprotein Glutathione Peroxidase 1 (GPX1) (AID 1845191); note: nearly all actives have a fitted effect of over 65% in size; for activity, negative = inhibition: % is set by controls: 0 for no effect and ±100 for the full control effect
Summary of the method: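 GR-coupled readout: NADPH consumption tracked by fluorescence, ex 340/em 450 nm, at t=0 and after 15 min at RT. Final mix 10 nM GPX1, 1 mM GSH, 0.5 mM CHP, 0.5 mM NADPH, 100 nM GR, 0.01% BSA, following 30 min enzyme–compound preincubation.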

[2] = target: Phospholipid hydroperoxide glutathione peroxidase GPX4 (Homo sapiens) (UniProt P36969); assay: Primary qHTS Assay for Inhibitors of Recombinant Selenoprotein Glutathione Peroxidase 4 (GPX4) (AID 1845192); note: nearly all actives have a fitted effect of over 65% in size; for activity change, negative = inhibition: series mostly up to about 50 µM; % is set by controls: 0 for no effect and ±100 for the full control effect
Summary of the method: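 Steps: GPX4 plus compound, 30 min RT; add GR/GSH/NADPH master mix; start with cumene hydroperoxide; read 340/450 nm fluorescence at 0 and 15 min. Finals were 200 nM GPX4, 1 mM GSH, 0.5 mM CHP, 0.5 mM NADPH, 100 nM GR.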

[3] = target: Luciferin 4-monooxygenase (Photinus pyralis) (UniProt P08659); assay: Primary firefly luciferase (FLuc) qHTS assay for identification of artifact compounds. (AID 1845220); note: nearly all actives have a fitted effect of over 60% in size;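 for activity change, negative = inhibition: series mostly up to about 54 µM; plate controls were DMSO vehicle for no effect and no enzyme for full effect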
Summary of the method: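 D-luciferin and ATP (10 uM each, final) in Tris acetate buffer pH 7.6 were incubated with compounds for 15 min at room temperature. The reaction was started with 10 nM Photinus pyralis luciferase and luminescence read after 5 min. Percent inhibition was fitted to a 4-parameter Hill equation.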

[4] = Primary fluorescence-based thiol-reactive (MSTI) qHTS assay for identification of artifact compounds. (AID 1845221);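 note: series mostly up to about 54 µM; thiol-reactive compounds lower the probe fluorescence signal; nearly all actives have a fitted effect of over 65% in size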
Summary of the method: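 In PBS pH 7.4 with 2% DMSO, each compound met 4 uM MSTI for one hour at ambient temperature, shielded from light, before fluorescence detection.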

[5] = tested on: Nanoluciferase (engineered Oplophorus gracilirostris luciferase); assay: Primary Nanoluciferase (NLuc) qHTS assay for identification of artifact compounds. (AID 1845222);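 note: series mostly up to about 54 µM; 0% = DMSO and -100% = no enzyme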
Summary of the method: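 Diluted conditioned medium from NLuc-expressing S16 cells treated with compounds for 15 min at room temperature, then Nano-Glo substrate added; luminescence read after 5 min. Percent inhibition versus no-enzyme and DMSO controls fitted to 4-parameter Hill equation.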

Phospholipid hydroperoxide glutathione peroxidase GPX4 (Homo sapiens), sequence (P36969 whole entry, looked up): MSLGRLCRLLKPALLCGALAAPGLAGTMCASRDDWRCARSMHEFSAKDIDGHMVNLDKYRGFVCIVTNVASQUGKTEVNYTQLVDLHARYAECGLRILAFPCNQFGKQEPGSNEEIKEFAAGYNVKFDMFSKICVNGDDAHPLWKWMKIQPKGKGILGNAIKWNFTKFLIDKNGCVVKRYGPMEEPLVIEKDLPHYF
Glutathione peroxidase 1 (Homo sapiens), sequence (P07203 whole entry, looked up): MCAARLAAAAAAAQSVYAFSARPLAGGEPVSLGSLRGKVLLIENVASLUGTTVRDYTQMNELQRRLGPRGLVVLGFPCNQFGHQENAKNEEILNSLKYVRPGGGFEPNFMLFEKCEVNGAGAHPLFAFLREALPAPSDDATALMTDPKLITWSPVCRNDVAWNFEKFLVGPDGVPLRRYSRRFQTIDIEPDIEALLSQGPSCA

Cn1ncc2cc(-c3cnc(N)c(Cl)c3N3CCC4(CCNC4=O)CC3)ccc21
inactive: Potency [1] | Potency [2] | Potency [3] | Potency [4] | Potency [5]

CC1(C)CC[C@]2(C(=O)O)[C@H](O)C[C@]3(C)C(=CCC4[C@@]5(C)CC[C@H](O[C@@H]6O[C@H](CO[C@@H]7OC[C@H](O)[C@H](O)[C@H]7O[C@@H]7OC[C@H](O)[C@H](O)[C@H]7O)[C@@H](O)[C@H](O)[C@H]6O)C(C)(C)C5CC[C@]43C)[C@@H]2C1 (stereo not given in full)
inactive: Potency [1] | Potency [2] | outcome [3] inactive [at 11.6 µM] | activity change, negative = thiol reactive [4] 133% [at 11.5 µM] | activity, negative = inhibition [5] 1.1% [at 11.6 µM]

O=C(NCCN1CCC(n2c(=O)[nH]c3ccccc32)CC1)c1cc2cc(F)ccc2[nH]1
inactive: Potency [1] | Potency [2] | Potency [3] | Potency [4] | Potency [5]

Cc1ccc(C2(C(=O)N3CCC(n4nc(-c5ccccc5)oc4=O)CC3)CC2)cc1
inactive: Potency [1] | Potency [2] | Potency [3] | Potency [4] | Potency [5]

C[C@@H]1O[C@@H](O[C@H]2[C@H](O[C@H]3CC[C@@]4(C)C(CC[C@]5(C)C4C=C[C@]46OC[C@@]7(CCC(C)(C)C[C@H]74)[C@@H](O[C@@H]4O[C@@H](C)[C@H](O)[C@@H](O)[C@H]4O)C[C@]65C)[C@]3(C)CO)O[C@H](CO)[C@@H](O)[C@@H]2O[C@@H]2O[C@H](CO)[C@@H](O)[C@H](O)[C@H]2O)[C@H](O)[C@H](O)[C@H]1O (stereo not given in full)
inactive: Potency [1] | Potency [2] | outcome [3] inactive [at 11.6 µM] | activity change, negative = thiol reactive [4] 75.2% [at 11.5 µM] | activity, negative = inhibition [5] 3.17% [at 11.6 µM]

COC1C(O)C(OC2CCC3(C)C(CCC45CCC6C7(COC(=O)C7)OC4(O)C6(C)CCC35)C2)OC(C)C1OC1OC(CO)C(OC2OC(CO)C(O)C(O)C2O)C(O)C1O (stereo not given)
inactive: Potency [1] | Potency [2] | activity change, negative = inhibition [3] 0.42% [at 11.6 µM] | activity change, negative = thiol reactive [4] 19.5% [at 11.5 µM] | activity, negative = inhibition [5] 4.19% [at 11.6 µM]

CC(C)(CNC(=O)c1cccc(-c2noc(C(F)(F)F)n2)c1)c1coc(-c2ccccc2)n1
inactive: Potency [1] | Potency [2] | Potency [3] | Potency [4] | Potency [5]

C/C=C/C1=CC2=C(CO1)C(=O)C(C)(OC(=O)c1c(C)cc(O)cc1OC)C(O)C2 (stereo not given)
inactive: Potency [1] | Potency [2] | Potency [3] | Potency [4] | Potency [5]

CC(C)CCCCC(=O)N[C@@H](CO)C(=O)N[C@@H](CC(C)C)C(=O)[C@@]1(CO)CO1
inactive: Potency [1] | Potency [2] | Potency [3] | Potency [4] | Potency [5]

CC(C)C[C@@H](N)C(=O)N[C@H]1C(=O)N[C@@H](CC(N)=O)C(=O)N[C@H]2C(=O)N[C@H]3C(=O)N[C@H](C(=O)N[C@H](C(=O)O)c4cc(O)cc(O)c4-c4cc3ccc4O)[C@H](O)c3ccc(c(Cl)c3)Oc3cc2cc(c3O[C@@H]2O[C@H](CO)[C@@H](O)[C@H](O)[C@H]2O[C@H]2C[C@](C)(N)[C@H](O)[C@H](C)O2)Oc2ccc(cc2Cl)[C@H]1O
inactive: Potency [1] | Potency [2] | Potency [3] | Potency [4] | Potency [5]

O=C(c1c(F)ccc(NS(=O)(=O)N2CC[C@@H](F)C2)c1F)c1c[nH]c2ncc(-c3cnc(C4CC4)nc3)cc12
inactive: Potency [1] | Potency [2] | Potency [3] | Potency [4] | Potency [5]

C=C1CCC2C(C)(C)CCCC2(C)C1CC/C(C)=C\CO (stereo not given)
inactive: Potency [1] | Potency [2] | Potency [3] | Potency [4] | Potency [5]

COC(CCc1ccc(O)cc1)CC(=O)CCc1ccc(O)cc1 (stereo not given)
inactive: Potency [1] | Potency [2] | Potency [3] | Potency [4] | Potency [5]

CCCSc1nc(N[C@@H]2C[C@H]2c2ccc(F)c(F)c2)c2nnn([C@@H]3C[C@H](OCCO)[C@@H](O)[C@H]3O)c2n1
inactive: Potency [1] | Potency [2] | Potency [3] | Potency [4] | Potency [5]

OC(CC1c2ccccc2-c2cncn21)C1CCCCC1 (stereo not given)
inactive: Potency [1] | Potency [2] | Potency [3] | Potency [4] | Potency [5]

CC1CCCC(O)CCC/C=C/c2cc(OS(=O)(=O)O)cc(O)c2C(=O)O1 (stereo not given)
inactive: Potency [1] | Potency [2] | Potency [3] | Potency [4] | Potency [5]

O=C(CN1C2=NCCN2c2ccccc21)c1ccc(-c2ccccc2)cc1
inactive: Potency [1] | Potency [2] | Potency [3] | Potency [4] | Potency [5]

NS(=O)(=O)Nc1ncnc(OCCOc2ncc(Br)cn2)c1-c1ccc(Br)cc1
inactive: Potency [1] | Potency [2] | Potency [3] | Potency [4] | Potency [5]

CCCCCCCCn1cc(CN(CC)CC)c2cc(-c3cnc(N)nc3)ccc21
inactive: Potency [1] | Potency [2] | Potency [3] | Potency [4] | Potency [5]

Cc1cn2cc(C(=O)N(C)CCO)cc(NC3CCOc4cccc(C)c43)c2n1 (stereo not given)
inactive: Potency [1] | Potency [2] | Potency [3] | Potency [4] | Potency [5]

Cn1ncc(Cl)c1-c1cc(C(=O)NC(CN)Cc2ccc(F)c(F)c2)oc1Cl (stereo not given)
inactive: Potency [1] | Potency [2] | Potency [3] | Potency [4] | Potency [5]

CC12CCC(OC3OC(CO)C(O)C(O)C3OC3OC(CO)C(O)C(O)C3O)CC1CCC1C2CCC2(C)/C(=C3/COC(=O)C3)CCC12O (stereo not given)
inactive: Potency [1] | Potency [2] | Potency [3] | Potency [4] | Potency [5]

CC[N+]1(C/C2=C/CCCCCC2)CCC(NC(=O)C2c3cc(Cl)ccc3Oc3ccc(Cl)cc32)CC1 (stereo not given)
inactive: Potency [1] | Potency [2] | Potency [3] | Potency [4] | Potency [5]
